Experiment [1] in a line: anti-His antibody binders, primary screen, artefact control for SMM control protein annotation, biochemical, small-molecule microarray, 635 nm fluorescence (AID 1128).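 Further: score merges feature fluorescence with signal-to-noise for each printed compound spot.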 The note with it: anti-His Alexa647 antibody binding, higher = more signal.
Experiment [2] has as its system Human papillomavirus type 1a E7 protein (residues 1-88). Kind of experiment: HPV1a E7 small-molecule binders, primary screen, biochemical, small-molecule microarray, residues 1-88, 635 nm (AID 1129). As to conditions: small-molecule microarray binding, fluorescence 635 nm; higher = more signal.
Experiment [3] deals with Focal adhesion kinase 1 (Homo sapiens) (UniProt Q05397). In words: small-molecule microarray binders of FAK, primary screen, biochemical, 635/667 nm fluorescence, BSA, DTT (AID 1130).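 Further: composite of spot emission at 667 nm and signal to noise over triplicate slides.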 The note with it: PTK2 binding, 635 nm fluorescence, higher = more signal.
The test system of experiment [4] is Fibrinogen (Alexa647-labelled). In words: fibrinogen binders on compound microarrays, profiling panel, artefact control for SMM control-protein annotation, biochemical, small-molecule microarray, 635/667 nm fluorescence (AID 1131).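 Further: z-score merges 667 nm fluorescence with per-spot signal-to-noise over triplicate slides.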 As to conditions: fibrinogen-A647 binding fluorescence, higher = more signal.
The target in experiment [5] is Follistatin (Homo sapiens) (UniProt P19883). Kind of experiment: follistatin binders on small-molecule microarrays, primary screen, biochemical, small-molecule microarray, 635/667 nm fluorescence (AID 1132). The note with it: FST binding, 635 nm fluorescence, higher = more signal.
The target in experiment [6] is Fibroblast growth factor 2 (Homo sapiens) (UniProt P09038). In words: FGF2 binders on small-molecule microarrays, primary screen, biochemical, small-molecule microarray, 635/667 nm fluorescence (AID 1133). The note with it: small-molecule microarray binding, FGF2, fluorescence 635/667; higher = more signal.
Experiment [7] in a line: mitochondrial membrane potential change in A549 cells, profiling panel, cell-based, JC-1 fluorescence, basal, 24 h, 100 nL (AID 1138).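 Further: A549 lung adenocarcinoma cells under basal conditions with no added stimulus; test concentration not given here.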 The note with it: higher = more signal.
Experiment [8] has as its system Lefty1. In words: Lefty1 binders on small-molecule microarrays, primary screen, biochemical, small-molecule microarray, 635/667 nm fluorescence (AID 1139). The note with it: small-molecule microarray binding, fluorescence 635/667; higher = more signal.
For experiment [9], the system named is wheat germ agglutinin (Triticum aestivum), Alexa647-labelled. Kind of experiment: wheat germ agglutinin binders on compound microarrays, profiling panel, artefact control for SMM control-protein annotation, biochemical, small-molecule microarray, 635/667 nm fluorescence (AID 1140).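 Further: score merges 667 nm feature emission with signal to noise over triplicate slides.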 As to conditions: WGA-A647 binding, 635 nm fluorescence, higher = more signal.

Experiment [10] has as its target Luciferin 4-monooxygenase (Photinus pyralis) (UniProt P08659). In words: firefly luciferase enzyme inhibitors, primary screen, biochemical, luminescence, purified enzyme, 2006 set (AID 1141).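 Further: cell-free assay with purified firefly luciferase at 100 ng per well in PBS; test concentration not given here.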 The note with it: SteadyGlo luminescence, 30 min, higher = more signal, called active from +8 up or from −8 down.
The subject of experiment [11] is Wnt5a (protein binding on small-molecule microarray). Kind of experiment: Wnt5a binders on small-molecule microarray, primary screen, biophysical, 635/667 nm fluorescence (AID 1142).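 Further: fluorescence read at 667 nm with signal to noise per printed feature.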 The note with it: 635 nm fluorescence, higher = more signal.
Experiment [12] is described as follows: cell viability in Huh7 cells, primary screen, cytotoxicity control for HCV replication inhibitor project, CellTiter-Glo luminescence, basal, 48 h (AID 1143).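 Further: Huh7 hepatoma cells carrying a hepatitis C replication reporter with no stimulus; test concentration not given here.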 As to conditions: Huh7 HCV replicon, higher = more signal, called active from +8 up or from −8 down. For orientation: Cellular ATP, detected with luciferase, serves as a proxy for viable cell number.
Experiment [13] in a line: P. aeruginosa biofilm formation inhibitors, primary screen, PAO1 strain, BacTiter-Glo luminescence, LB-PBS (AID 1144). As to conditions: 12 h, higher = more signal.
The nature of experiment [14]: CREB reporter modulators without forskolin, primary screen, cell-based, PC12, CRE-LacZ reporter, unstimulated (AID 1145). As to conditions: no forskolin, luminescence, 4.5 h, higher = more signal, called active from +8 up or from −8 down.
Experiment [15] is described as follows: CREB reporter modulators under forskolin, primary screen, cell-based, PC12, CRE-LacZ reporter, forskolin-stimulated (AID 1146).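 Further: PC12 cells with 6xCRE LacZ reporter stimulated by forskolin 10 µM; beta-galactosidase reporter signal reflecting CREB driven transcription.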 As to conditions: luminescence, 4.5 h, higher = more signal, called active from +8 up or from −8 down.
The target in experiment [16] is Streptavidin (Streptomyces avidinii) (UniProt P22629). In words: streptavidin binders on small-molecule microarray, primary screen, artefact control for SMM compound annotation, biophysical, 635/667 nm fluorescence (AID 1147).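 Further: signal reflects streptavidin binding to arrayed compounds as a control protein.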 As to conditions: streptavidin binding, higher = more signal.
Experiment [17] in a line: small-molecule binders of probe aInhba, primary screen, biochemical, small-molecule microarray, 635/667 nm fluorescence (AID 1148).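 Further: score merges 667nm spot fluorescence with signal-to-noise for antibody binding to printed compounds.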 As to conditions: higher = more signal.
Experiment [18] addresses Torsin-1A (Homo sapiens) (UniProt O14656). Kind of experiment: torsin A binders from cell lysate, primary screen, small-molecule microarray, wild-type, 635/667 nm (AID 1149). The note with it: COS7 hTOR1A-WT lysate, 635 nm fluorescence, higher = more signal.
The target is the same in experiment [19]. In words: small-molecule binders of mutant TOR1A in lysate, primary screen, cell lysate, small-molecule microarray, COS7 lysate, 635/667 nm fluorescence (AID 1150).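 Further: score pools 667 nm emission and signal to noise measuring lysate protein binding.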 The note with it: COS7 hTOR1A mutant lysate, 635 nm fluorescence, higher = more signal.
The subject of experiment [20] is Sonic hedgehog protein (Shh). Kind of experiment: small-molecule binders of Shh protein, primary screen, biochemical, small-molecule microarray, 635/667 nm fluorescence (AID 1151).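 Further: Shh protein binding to compounds spotted on small-molecule microarray slides; score combines spot fluorescence intensity with signal-to-noise across triplicate slides.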 As to conditions: small-molecule microarray binding, 635 nm fluorescence; higher = more signal.

Activity calls are given as the source filed them. Unless noted, how the calls were made is not given here.

Sequence of Fibroblast growth factor 2 (Homo sapiens) (P09038 whole entry, looked up): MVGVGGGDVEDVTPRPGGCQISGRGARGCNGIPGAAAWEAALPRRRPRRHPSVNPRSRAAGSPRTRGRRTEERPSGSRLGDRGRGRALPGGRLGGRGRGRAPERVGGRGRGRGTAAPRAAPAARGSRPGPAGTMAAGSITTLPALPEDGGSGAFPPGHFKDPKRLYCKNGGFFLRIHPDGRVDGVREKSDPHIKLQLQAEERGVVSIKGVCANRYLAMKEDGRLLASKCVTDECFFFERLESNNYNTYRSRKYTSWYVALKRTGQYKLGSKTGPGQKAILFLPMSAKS
Sequence of Follistatin (Homo sapiens) (P19883 whole entry, looked up): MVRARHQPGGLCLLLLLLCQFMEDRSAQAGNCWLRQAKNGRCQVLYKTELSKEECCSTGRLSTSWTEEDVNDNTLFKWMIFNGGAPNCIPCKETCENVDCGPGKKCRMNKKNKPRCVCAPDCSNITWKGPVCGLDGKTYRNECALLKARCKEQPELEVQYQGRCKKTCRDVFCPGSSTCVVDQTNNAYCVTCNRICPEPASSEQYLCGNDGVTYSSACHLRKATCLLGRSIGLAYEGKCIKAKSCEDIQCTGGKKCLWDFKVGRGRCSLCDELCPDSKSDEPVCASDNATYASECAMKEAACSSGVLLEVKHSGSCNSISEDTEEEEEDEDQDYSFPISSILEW
Sequence of Torsin-1A (Homo sapiens) (O14656 whole entry, looked up): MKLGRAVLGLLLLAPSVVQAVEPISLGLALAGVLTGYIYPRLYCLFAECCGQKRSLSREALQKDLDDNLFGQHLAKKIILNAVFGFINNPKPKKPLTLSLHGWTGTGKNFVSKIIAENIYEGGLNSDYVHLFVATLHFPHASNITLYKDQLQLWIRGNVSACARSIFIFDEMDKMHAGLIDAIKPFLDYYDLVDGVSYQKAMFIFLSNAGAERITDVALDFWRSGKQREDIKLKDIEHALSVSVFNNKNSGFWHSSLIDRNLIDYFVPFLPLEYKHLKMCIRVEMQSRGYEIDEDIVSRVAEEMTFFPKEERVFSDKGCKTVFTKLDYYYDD
Sequence of Focal adhesion kinase 1 (Homo sapiens) (Q05397 whole entry, looked up): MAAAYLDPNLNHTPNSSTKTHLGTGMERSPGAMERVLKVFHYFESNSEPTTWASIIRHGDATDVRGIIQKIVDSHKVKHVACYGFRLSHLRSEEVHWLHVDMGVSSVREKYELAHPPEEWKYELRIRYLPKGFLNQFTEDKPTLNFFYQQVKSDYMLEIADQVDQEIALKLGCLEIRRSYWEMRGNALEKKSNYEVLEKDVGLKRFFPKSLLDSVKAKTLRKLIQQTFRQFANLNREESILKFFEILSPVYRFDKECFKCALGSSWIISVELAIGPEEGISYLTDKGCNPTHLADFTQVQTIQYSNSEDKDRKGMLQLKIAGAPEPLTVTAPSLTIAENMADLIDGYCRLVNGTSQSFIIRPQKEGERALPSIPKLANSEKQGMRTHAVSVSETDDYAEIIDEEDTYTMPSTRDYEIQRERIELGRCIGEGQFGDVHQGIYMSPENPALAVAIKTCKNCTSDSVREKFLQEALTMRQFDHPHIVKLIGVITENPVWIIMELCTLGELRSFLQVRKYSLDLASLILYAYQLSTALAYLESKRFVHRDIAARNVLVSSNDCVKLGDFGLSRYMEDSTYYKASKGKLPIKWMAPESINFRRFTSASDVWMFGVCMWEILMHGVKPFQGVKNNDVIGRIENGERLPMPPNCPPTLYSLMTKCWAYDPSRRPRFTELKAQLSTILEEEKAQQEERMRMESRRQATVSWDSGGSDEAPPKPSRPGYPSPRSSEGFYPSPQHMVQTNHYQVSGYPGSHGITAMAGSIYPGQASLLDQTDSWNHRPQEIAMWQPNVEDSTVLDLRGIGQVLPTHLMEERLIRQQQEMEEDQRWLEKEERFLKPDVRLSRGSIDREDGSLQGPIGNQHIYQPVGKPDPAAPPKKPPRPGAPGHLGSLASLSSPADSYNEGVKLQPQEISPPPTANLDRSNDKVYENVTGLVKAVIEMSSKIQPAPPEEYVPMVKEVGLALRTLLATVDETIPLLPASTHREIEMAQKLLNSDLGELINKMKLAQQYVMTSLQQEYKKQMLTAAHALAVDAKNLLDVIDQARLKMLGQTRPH
Sequence of Luciferin 4-monooxygenase (Photinus pyralis) (P08659 whole entry, looked up): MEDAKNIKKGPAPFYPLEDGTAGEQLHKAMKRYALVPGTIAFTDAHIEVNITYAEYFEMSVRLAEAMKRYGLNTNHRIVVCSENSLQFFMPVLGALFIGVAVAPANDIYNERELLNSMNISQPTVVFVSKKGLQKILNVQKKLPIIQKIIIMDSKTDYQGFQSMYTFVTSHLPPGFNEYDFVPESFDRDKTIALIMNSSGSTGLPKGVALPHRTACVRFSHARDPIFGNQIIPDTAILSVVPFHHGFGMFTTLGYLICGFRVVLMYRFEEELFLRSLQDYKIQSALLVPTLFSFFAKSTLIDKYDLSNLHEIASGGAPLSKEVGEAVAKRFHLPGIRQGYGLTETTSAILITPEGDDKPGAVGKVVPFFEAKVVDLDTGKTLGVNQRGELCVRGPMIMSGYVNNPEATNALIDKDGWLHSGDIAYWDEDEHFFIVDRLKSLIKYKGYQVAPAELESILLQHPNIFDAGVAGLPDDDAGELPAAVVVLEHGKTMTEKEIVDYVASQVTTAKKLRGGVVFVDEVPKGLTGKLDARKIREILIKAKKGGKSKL
Sequence of Streptavidin (Streptomyces avidinii) (P22629 whole entry, looked up): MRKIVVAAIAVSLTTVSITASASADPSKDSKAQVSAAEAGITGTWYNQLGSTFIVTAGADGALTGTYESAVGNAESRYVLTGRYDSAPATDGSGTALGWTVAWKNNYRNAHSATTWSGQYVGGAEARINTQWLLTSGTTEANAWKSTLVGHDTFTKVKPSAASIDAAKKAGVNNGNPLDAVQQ

Regarding `COC(=O)c1c(CC[C@@H](CO)NC(=O)N[C@@H](C)Cn2cc(C3(O)CCCC3)nn2)oc(C(C)=O)c1C(=O)OC`, the composite z-score in [1] was 0.863; in experiment [2], -0.0221; in [3], -0.118; in experiment [4], 0.188; in [5], 0.511; in experiment [6], 0.0707. Besides, the composite z-score in [8] is 1.54; in experiment [9], 1.3; in experiment [11] it was -0.22; in [16], 0.0648; in experiment [17], 0.117; in experiment [18], 0.862. Further, the results for the composite z-score in [19] and in experiment [20] were 0.277 and 2.16, respectively. The z-score is -0.638 in experiment [7]; 0.315 (inactive) in experiment [10]; -2.75 (inactive) in experiment [12]; -0.0355 (inactive) in experiment [13]; 0.861 (inactive) in experiment [14]; -0.144 (inactive) in [15].
Take `[N-]=[N+]=NCc1ccccc1C[C@]1(C(=O)NCCN2CCOCC2)N=C(c2ccc(OCCCO)cc2)O[C@H]1c1ccccc1`: the composite z-score in [1] turned out to be 0.478; in experiment [2], 1.22; in [3] it was 0.378; in experiment [4], 1.01; in experiment [5] it was 1.39; in experiment [6] it was 0.473. Also, the composite z-score in [8] was 0.649; in [9] it was 0.556; in experiment [11], 0.461; in experiment [16], -0.0127; in [17], 0.364; in experiment [18] it was 1.39. Moreover, the values for the composite z-score in [19] and in experiment [20] were 0.531 and 1.1, respectively. Besides, the z-score in experiment [7] was 1.02; in experiment [10], 0.375 (inactive); in experiment [12], -4.59 (inactive); in [13], -1.63 (inactive); in experiment [14] it was 1.11 (inactive); in experiment [15] it was -0.838 (inactive).
With `COC(=O)[C@@]1(Cc2ccc(OC)cc2)[C@H]2c3cc(C(=O)N(C)C)n(Cc4cc(F)c(F)c(F)c4)c3C[C@H]2CN1C(=O)c1ccccc1`, the composite z-score in experiment [1] was 1; in experiment [2], 1.21; in experiment [3] it was 1.86; in experiment [4], 1.01; in [5] it was 0.761; in [6], -0.965. The composite z-score in experiment [8] was 0.0601; in experiment [9] it was 0.952; in [11] it was 0.397; in experiment [16] it was 1.63; in experiment [17], 0.528; in experiment [18] it was -0.312. For the same compound, the composite z-score in [19] was 0.712; in [20], -0.692. The z-score in [7] is -0.787; in [10], 1.07 (inactive); in experiment [12], -4.47 (inactive); in [13] it was -0.00792 (inactive); in experiment [14], 1.34 (inactive); in experiment [15], 1.12 (inactive).
With `CCCN1C(=O)[C@@H]2Cc3c([nH]c4ccccc34)[C@@H](c3cccc(O)c3)N2C1=O`, the composite z-score in experiment [1] is -0.147; in experiment [2], 0.483; in experiment [3], 0.131; in experiment [4], 0.321; in experiment [5] it was 0.374; in [6] it was 0.428. Also, the composite z-score in experiment [8] was 0.287; in [9] it was -0.0455; in experiment [11], -0.0436; in experiment [16], -0.294; in experiment [17] it was -0.024; in experiment [18], 0.288. The composite z-score in [19] worked out at 0.193; in experiment [20] it was 0.216. Further, the z-score was 0.233 in experiment [7]; 0.718 (inactive) in experiment [10]; 0.792 (inactive) in experiment [12]; -0.23 (inactive) in experiment [13]; -0.374 (inactive) in experiment [14]; -0.0707 (inactive) in experiment [15].
Regarding `CC(C)(C)OC(=O)CC[C@@]1(C(=O)N2CCCCC2)N=C(c2ccc(OCCCO)cc2)O[C@@H]1c1ccccc1N=[N+]=[N-]`, the composite z-score amounted to 2.83 in experiment [1]; 1.27 in experiment [2]; 1.7 in [3]; 0.99 in experiment [4]; 1.26 in [5]; 0.722 in experiment [6]. For the same compound, the composite z-score in experiment [8] amounted to 0.0141; in experiment [9], 1.25; in experiment [11], 0.258; in experiment [16], 2.05; in experiment [17], 0.401; in [18] it was 0.332. The values for the composite z-score in [19] and in experiment [20] were 0.827 and 0.292, respectively. Besides, the z-score in experiment [7] is 1.95; in experiment [10], -11.7 (active); in [12] it was -2.66 (inactive); in [13] it was -0.197 (inactive); in experiment [14] it was 0.227 (inactive); in experiment [15], -1.62 (inactive).
